These results are taken from article PMC7862700, “An all-to-all approach to the identification of sequence-specific readers for epigenetic DNA modifications on cytosine”.

Test in all cases: DAPPL (digital affinity profiling via proximity ligation, sequencing); 10 mM Tris-HCl pH 7.5, 50 mM NaCl, 1 mM DTT, 4% glycerol, room temperature, 30 min; GST-TFs on glutathione beads, 16-mer random dsDNA library, 0.1% formaldehyde crosslink after washing; high values mean tight binding
Details in all cases: protein: recombinant; tags: N-terminal GST; dsDNA, one strand shown

For assay [1], the target named is T1, FLI1 (Homo sapiens, UniProt Q01543 1-452).
T1 sequence: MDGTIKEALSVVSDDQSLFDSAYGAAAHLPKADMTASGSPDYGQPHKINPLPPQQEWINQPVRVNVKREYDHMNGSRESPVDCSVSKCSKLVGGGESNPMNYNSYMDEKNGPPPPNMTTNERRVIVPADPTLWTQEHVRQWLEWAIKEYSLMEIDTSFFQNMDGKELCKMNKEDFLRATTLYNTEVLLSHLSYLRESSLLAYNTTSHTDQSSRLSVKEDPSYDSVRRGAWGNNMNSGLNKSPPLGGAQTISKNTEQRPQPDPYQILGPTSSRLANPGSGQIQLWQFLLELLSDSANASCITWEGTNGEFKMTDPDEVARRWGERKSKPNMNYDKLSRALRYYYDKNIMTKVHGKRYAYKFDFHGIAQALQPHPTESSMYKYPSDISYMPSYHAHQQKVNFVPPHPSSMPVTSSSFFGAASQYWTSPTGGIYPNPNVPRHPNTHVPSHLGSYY
In outline: (§1)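 Pools of DNA-barcoded human transcription factors, expressed in yeast as GST fusions on glutathione beads and combined with a tag-only sample, were incubated with 200 nmole of a 16-mer random double-stranded DNA library. Incubation took 30 min at room temperature in Tris/NaCl/DTT/glycerol buffer and was followed by washing, 0.1% formaldehyde crosslinking, proximity ligation (BsaI/T4 ligase, 1 h, 37 °C), PCR amplification and sequencing on an Illumina NextSeq500. Binding signal is the ratio of a hexamer's read frequency for a factor to its frequency for the tag-only sample.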

Assay [2] addresses T2, ELK1 (Homo sapiens, UniProt P19419 1-428).
T2 sequence: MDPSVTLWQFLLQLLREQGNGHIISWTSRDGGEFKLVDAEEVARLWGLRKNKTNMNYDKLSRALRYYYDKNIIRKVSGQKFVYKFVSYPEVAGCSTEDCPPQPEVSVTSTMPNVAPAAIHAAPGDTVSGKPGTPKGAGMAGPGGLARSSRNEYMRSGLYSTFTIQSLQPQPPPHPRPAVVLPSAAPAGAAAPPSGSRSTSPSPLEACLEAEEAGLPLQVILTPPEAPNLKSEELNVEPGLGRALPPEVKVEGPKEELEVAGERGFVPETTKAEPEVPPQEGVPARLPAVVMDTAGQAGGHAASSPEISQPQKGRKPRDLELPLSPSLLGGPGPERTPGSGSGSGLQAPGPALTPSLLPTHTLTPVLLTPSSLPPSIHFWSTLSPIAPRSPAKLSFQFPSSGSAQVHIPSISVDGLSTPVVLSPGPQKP
In short, it runs like this: as §1

Assay [3] addresses T3, GABPA (Homo sapiens, UniProt Q06546 1-454).
T3 sequence: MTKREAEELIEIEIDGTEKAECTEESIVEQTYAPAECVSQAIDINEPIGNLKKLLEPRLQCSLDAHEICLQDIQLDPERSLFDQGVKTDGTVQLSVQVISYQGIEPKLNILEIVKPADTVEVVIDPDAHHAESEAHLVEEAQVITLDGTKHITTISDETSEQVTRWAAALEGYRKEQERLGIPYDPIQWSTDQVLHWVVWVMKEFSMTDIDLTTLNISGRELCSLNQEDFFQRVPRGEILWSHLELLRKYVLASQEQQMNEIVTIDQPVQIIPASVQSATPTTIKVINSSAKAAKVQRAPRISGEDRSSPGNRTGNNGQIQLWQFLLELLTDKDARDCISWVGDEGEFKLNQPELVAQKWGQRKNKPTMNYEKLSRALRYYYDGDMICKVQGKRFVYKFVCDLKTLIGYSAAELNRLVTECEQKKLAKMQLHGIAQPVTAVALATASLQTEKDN
In short, it runs like this:
as §1

Assay [4] concerns the target T4, ERG (Homo sapiens, UniProt P11308 1-479).
T4 sequence: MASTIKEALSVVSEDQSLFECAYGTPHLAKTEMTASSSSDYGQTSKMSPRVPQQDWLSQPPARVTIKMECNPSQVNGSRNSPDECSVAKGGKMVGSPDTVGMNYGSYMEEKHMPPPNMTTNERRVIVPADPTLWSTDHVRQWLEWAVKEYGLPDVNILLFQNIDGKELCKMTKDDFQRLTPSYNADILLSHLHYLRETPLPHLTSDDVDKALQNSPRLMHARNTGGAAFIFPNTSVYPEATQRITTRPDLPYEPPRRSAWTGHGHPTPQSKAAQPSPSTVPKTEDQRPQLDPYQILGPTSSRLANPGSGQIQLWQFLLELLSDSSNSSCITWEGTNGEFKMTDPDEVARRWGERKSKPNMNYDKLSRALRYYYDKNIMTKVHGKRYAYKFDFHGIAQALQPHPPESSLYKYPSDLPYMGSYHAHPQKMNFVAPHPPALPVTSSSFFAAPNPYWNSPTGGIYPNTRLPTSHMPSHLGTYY
In short, it runs like this: as §1

For assay [5], the target named is ELF1 (Homo sapiens, UniProt P32519 1-619). In outline:
as §1

Assay [6] has as its target T5, EHF (Homo sapiens, UniProt Q9NZC4 1-300).
T5 sequence: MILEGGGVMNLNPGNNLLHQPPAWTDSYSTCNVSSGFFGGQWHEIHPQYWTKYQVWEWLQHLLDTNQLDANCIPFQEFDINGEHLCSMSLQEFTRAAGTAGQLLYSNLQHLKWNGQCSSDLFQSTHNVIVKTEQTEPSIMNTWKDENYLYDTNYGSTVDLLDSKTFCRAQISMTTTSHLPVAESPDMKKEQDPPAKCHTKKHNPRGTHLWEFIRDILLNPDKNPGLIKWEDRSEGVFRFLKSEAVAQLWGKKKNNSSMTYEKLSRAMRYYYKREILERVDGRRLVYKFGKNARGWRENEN
In outline:
as §1

For assay [7], the target named is SPI1 (Homo sapiens, UniProt P17947 1-270). In short, it runs like this:
as §1

Assay [8] addresses SPIB (Homo sapiens, UniProt Q01892 1-262). In short, it runs like this:
as §1

For assay [9], the target named is T6, FEV (Homo sapiens, UniProt Q99581 1-238).
T6 sequence: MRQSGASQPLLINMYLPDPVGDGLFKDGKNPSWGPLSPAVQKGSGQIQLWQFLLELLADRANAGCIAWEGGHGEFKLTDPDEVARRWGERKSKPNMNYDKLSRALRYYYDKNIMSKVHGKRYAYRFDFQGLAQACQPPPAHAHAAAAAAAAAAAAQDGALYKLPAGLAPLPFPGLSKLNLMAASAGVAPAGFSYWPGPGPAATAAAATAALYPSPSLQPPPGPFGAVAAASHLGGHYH
In outline: as §1

For assay [10], the target named is ETV5 (Homo sapiens, UniProt P41161 1-510). In short, it runs like this: as §1
Chain of ETV5 (P41161 whole entry): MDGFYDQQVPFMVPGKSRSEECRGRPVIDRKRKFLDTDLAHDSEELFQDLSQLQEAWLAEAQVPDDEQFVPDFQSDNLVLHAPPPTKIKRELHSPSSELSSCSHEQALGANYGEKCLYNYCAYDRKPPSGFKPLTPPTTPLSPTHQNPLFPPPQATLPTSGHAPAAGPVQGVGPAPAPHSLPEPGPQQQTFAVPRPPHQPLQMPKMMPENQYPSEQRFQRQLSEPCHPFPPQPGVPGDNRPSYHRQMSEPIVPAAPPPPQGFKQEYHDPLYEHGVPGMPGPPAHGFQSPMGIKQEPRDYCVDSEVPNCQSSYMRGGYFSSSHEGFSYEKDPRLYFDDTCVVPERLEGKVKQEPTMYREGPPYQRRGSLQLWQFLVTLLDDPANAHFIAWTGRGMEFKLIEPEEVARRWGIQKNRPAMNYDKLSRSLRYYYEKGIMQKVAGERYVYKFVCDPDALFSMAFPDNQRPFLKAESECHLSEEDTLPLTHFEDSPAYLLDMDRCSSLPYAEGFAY
The target in assay [11] is T7, SPIC (Homo sapiens, UniProt Q8N5J4 1-248).
T7 sequence: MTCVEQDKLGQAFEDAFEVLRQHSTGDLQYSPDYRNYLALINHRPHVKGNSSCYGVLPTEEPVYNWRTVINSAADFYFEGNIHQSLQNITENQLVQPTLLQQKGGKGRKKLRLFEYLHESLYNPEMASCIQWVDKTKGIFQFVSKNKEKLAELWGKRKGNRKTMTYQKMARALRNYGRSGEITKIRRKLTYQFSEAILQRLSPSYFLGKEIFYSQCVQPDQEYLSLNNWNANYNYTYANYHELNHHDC
In outline:
as §1

For assay [12], the target named is ELF4 (Homo sapiens, UniProt Q99607 1-663). In short, it runs like this: as §1
Chain of ELF4 (Q99607 whole entry): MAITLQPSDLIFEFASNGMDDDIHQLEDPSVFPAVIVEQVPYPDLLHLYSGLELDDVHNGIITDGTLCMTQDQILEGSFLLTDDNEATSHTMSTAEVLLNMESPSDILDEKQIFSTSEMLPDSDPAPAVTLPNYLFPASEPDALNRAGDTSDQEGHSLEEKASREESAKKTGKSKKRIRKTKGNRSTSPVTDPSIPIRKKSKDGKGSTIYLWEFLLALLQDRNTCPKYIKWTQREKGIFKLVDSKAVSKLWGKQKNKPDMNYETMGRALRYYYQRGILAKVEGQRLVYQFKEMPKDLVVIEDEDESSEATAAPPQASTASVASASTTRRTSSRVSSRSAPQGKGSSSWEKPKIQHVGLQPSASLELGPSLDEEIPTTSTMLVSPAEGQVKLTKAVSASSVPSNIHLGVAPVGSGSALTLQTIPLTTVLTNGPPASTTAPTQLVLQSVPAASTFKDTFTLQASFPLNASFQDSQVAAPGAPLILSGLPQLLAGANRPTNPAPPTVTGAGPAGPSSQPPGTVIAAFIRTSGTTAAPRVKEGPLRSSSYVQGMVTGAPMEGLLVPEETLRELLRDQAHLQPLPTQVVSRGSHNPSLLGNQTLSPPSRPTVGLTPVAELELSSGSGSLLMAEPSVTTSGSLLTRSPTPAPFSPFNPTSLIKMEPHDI
Assay [13] deals with ETV1 (Homo sapiens, UniProt P50549 1-477). In outline: as §1
Chain of ETV1 (P50549 whole entry): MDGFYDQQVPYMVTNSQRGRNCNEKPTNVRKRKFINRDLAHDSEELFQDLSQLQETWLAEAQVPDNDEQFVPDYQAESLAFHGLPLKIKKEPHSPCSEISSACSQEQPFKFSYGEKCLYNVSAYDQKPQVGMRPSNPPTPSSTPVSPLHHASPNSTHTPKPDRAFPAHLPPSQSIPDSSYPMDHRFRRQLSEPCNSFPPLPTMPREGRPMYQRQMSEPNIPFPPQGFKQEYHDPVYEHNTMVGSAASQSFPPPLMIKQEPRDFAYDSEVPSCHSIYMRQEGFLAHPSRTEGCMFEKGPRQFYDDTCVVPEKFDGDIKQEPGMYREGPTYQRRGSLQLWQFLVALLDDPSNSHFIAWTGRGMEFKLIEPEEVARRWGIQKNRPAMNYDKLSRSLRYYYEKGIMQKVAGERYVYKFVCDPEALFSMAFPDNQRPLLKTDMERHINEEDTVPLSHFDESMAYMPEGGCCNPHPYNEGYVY
The target of assay [14] is T8, ERF (Homo sapiens, UniProt P50548 1-548).
T8 sequence: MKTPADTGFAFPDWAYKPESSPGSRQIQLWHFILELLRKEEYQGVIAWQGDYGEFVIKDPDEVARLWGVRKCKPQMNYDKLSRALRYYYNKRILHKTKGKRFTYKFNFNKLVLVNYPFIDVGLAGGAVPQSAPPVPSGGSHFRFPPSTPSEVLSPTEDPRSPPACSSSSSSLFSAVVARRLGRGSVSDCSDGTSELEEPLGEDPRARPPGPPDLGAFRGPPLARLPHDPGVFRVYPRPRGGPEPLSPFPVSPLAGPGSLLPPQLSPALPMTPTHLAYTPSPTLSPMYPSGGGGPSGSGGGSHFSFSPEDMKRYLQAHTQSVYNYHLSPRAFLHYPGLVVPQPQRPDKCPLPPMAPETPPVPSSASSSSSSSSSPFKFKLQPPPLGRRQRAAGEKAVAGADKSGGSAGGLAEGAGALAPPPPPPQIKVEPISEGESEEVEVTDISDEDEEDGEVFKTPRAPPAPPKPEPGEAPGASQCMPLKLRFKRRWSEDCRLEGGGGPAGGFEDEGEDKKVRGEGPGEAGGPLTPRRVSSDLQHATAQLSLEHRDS
In short, it runs like this:
as §1

Assay [15] deals with T9, ETV3L (Homo sapiens, UniProt Q6ZN32 1-361).
T9 sequence: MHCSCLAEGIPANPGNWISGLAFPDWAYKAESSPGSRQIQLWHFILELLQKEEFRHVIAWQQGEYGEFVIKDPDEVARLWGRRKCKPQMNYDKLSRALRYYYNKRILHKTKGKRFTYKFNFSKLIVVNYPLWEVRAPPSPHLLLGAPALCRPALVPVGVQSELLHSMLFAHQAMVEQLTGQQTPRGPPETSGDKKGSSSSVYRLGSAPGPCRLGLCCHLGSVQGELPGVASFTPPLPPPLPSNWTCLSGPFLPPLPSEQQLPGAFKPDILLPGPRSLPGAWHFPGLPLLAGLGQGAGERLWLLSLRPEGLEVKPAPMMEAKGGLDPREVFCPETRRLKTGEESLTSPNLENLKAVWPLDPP
In outline:
as §1

The target in assay [16] is T10, ETS2 (Homo sapiens, UniProt P15036 1-469).
T10 sequence: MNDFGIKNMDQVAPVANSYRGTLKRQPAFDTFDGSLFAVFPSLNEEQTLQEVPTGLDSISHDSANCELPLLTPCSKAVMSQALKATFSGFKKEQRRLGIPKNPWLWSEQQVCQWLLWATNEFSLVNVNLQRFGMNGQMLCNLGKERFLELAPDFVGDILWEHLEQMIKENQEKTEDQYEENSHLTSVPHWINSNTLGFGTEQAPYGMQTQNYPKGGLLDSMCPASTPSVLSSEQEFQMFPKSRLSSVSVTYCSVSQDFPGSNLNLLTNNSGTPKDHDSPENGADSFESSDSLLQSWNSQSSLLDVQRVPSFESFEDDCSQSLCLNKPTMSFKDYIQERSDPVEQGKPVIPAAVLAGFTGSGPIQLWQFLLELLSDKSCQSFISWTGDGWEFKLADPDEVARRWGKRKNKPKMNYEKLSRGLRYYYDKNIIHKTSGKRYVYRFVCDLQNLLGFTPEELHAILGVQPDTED
In outline:
as §1

Assay [17] has as its target T11, SPDEF (Homo sapiens, UniProt O95238 1-335).
T11 sequence: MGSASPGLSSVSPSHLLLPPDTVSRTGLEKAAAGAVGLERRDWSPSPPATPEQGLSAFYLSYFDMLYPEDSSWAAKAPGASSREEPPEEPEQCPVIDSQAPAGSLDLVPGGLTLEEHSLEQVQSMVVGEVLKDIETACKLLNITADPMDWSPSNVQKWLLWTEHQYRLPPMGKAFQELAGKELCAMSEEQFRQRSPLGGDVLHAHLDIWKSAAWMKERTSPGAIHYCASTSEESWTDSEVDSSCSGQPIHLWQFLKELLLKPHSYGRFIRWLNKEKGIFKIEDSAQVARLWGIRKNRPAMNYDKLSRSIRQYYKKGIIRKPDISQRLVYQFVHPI
In outline: as §1

The target of assay [18] is T12, ELF5 (Homo sapiens, UniProt Q9UKW6-2 1-255).
T12 sequence: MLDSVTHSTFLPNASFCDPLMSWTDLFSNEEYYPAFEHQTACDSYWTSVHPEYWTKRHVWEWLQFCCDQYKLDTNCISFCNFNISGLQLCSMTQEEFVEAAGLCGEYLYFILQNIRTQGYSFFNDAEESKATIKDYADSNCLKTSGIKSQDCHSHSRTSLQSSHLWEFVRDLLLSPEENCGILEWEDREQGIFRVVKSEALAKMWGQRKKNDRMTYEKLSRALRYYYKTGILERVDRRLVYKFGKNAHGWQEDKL
In outline: as §1

Assay [19] addresses T13, ETV3 (Homo sapiens, UniProt P41162-2 1-143).
T13 sequence: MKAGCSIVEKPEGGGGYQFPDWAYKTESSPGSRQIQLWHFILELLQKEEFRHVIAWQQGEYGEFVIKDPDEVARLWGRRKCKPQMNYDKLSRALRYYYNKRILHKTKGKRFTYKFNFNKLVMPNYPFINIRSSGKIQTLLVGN
In short, it runs like this: as §1

In assay [20] the target is ETV6 (Homo sapiens, UniProt P41212 1-452). In short, it runs like this:
as §1

Chain of ETV6 (P41212 whole entry): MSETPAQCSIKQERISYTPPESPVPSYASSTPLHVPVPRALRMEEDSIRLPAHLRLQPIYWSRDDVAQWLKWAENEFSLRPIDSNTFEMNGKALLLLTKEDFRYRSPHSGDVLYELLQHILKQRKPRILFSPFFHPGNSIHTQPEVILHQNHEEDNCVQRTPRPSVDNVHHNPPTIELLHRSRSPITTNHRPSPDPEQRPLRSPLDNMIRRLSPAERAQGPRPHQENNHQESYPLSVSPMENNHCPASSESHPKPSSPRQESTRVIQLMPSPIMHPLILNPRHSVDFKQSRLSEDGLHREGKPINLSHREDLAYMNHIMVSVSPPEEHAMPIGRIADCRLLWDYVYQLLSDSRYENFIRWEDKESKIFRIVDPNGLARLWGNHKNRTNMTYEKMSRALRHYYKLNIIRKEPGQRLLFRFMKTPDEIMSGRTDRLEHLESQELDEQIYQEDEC
Chain of ELF1 (P32519 whole entry): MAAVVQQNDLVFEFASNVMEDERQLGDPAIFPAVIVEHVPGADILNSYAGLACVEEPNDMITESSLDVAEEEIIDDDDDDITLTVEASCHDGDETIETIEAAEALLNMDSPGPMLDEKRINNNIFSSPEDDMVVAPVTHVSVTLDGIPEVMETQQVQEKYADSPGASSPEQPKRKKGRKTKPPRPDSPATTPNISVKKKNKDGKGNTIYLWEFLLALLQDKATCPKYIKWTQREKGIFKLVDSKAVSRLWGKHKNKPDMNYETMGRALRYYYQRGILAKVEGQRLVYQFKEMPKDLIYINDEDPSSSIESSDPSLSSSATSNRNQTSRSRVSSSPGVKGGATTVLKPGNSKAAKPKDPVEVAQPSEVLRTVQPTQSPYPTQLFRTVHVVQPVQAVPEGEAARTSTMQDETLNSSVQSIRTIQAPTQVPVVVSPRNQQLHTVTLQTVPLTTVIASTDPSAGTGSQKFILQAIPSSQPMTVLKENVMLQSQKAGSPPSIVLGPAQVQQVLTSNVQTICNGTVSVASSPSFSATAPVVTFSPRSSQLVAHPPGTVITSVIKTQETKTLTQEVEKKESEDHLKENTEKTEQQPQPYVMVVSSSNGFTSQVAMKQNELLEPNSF
Chain of SPIB (Q01892 whole entry): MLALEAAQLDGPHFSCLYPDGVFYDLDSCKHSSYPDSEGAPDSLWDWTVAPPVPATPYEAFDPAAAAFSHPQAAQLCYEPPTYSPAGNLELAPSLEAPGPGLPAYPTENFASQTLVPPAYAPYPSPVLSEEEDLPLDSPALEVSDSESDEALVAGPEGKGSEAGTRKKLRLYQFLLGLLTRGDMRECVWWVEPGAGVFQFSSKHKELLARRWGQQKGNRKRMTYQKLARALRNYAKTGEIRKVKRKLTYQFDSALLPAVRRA

Take ACGTTG: the binding signal was 1.14 fold enrichment (6-mer frequency, TF over GST control) in assay [1]; 1.11 fold enrichment (6-mer frequency, TF over GST control) in [2]; 1.05 fold enrichment (6-mer frequency, TF over GST control) in assay [3]; 1.05 fold enrichment (6-mer frequency, TF over GST control) in [4]; 1.03 fold enrichment (6-mer frequency, TF over GST control) in assay [5]; 1.07 fold enrichment (6-mer frequency, TF over GST control) in [6]. For the same sequence, the binding signal is 1.08 fold enrichment (6-mer frequency, TF over GST control) in assay [7]; 1.02 fold enrichment (6-mer frequency, TF over GST control) in [8]; 1.07 fold enrichment (6-mer frequency, TF over GST control) in assay [9]; 1.03 fold enrichment (6-mer frequency, TF over GST control) in assay [10]; 1.28 fold enrichment (6-mer frequency, TF over GST control) in assay [11]; 1.13 fold enrichment (6-mer frequency, TF over GST control) in [12]. Also, the binding signal in assay [13] was 1.06 fold enrichment (6-mer frequency, TF over GST control); in assay [14], 1.07 fold enrichment (6-mer frequency, TF over GST control); in assay [15], 1.08 fold enrichment (6-mer frequency, TF over GST control); in assay [16] it was 1.07 fold enrichment (6-mer frequency, TF over GST control); in assay [17] it was 1.17 fold enrichment (6-mer frequency, TF over GST control); in [18] it was 1.02 fold enrichment (6-mer frequency, TF over GST control). Moreover, the binding signal was 1.11 fold enrichment (6-mer frequency, TF over GST control) in [19] and 1.11 fold enrichment (6-mer frequency, TF over GST control) in [20].
